Assay results from PubChem BioAssay (EPA / NIEHS).
Results filed as inconclusive are left out. Active and inactive are the calls of the source. The calls were made as follows, unless noted: active = hit-call score of the fitted dose curve at least 0.9, where 1 is the maximum; inactive = score below 0.9.

Experiments:
[1] = ATG_PXRE_CIS: Attagene CIS-FACTORIAL HepG2 Assay for human Pregnane X Receptor Element (PXRE) (AID 2282957); conditions: HepG2 Attagene CIS-FACTORIAL PXRE reporter, mRNA; actives raise or lower the signal
Summary of the method: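 Fluorescent capillary electrophoresis of amplified reporter cDNA gave the signal, collected 24 h after dosing HepG2 cells that held transfected cis-element reporter constructs.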

[2] = ATG_PPRE_CIS: Attagene CIS-FACTORIAL HepG2 Assay for human Peroxisome Proliferator-activated Response Element (PPRE) (AID 2282958); conditions: HepG2 PPRE cis-element reporter, Attagene transcription factor profiling; actives raise or lower the signal
Summary of the method: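 Transcript-level reporter induction in transfected HepG2 cells after 24 h chemical exposure, quantified by fluorescence from RT-PCR products separated by capillary electrophoresis.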

[3] = ATG_RORE_CIS: Attagene CIS-FACTORIAL HepG2 Assay for human RAR-related Orphan Receptor Element (RORE) (AID 2282959); conditions: HepG2 Attagene cis-factorial RORE reporter, mRNA; actives raise or lower the signal
Summary of the method: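 Multiplexed reporter assay measuring mRNA induction from a cis promoter element in transiently transfected HepG2 cells after 24 h treatment. Detection via RT-PCR and capillary electrophoresis fluorescence; DMSO serves as baseline.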

[4] = ATG_Sox_CIS: Attagene CIS-FACTORIAL HepG2 Assay for human SRY-box transcription factor (SOX) (AID 2282960); conditions: HepG2 Attagene cis-factorial SOX reporter, mRNA; actives raise or lower the signal
Summary of the method: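 Cells were transfected with reporter constructs under cis-regulatory promoters, then exposed to chemicals for 24 h. Reporter transcripts were quantified by fluorescence after RT-PCR and capillary electrophoresis; activity was fitted in both directions against DMSO.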

[5] = molecular target: Transcription factor Sp1 (Homo sapiens) (UniProt P08047); assay: ATG_Sp1_CIS: Attagene CIS-FACTORIAL HepG2 Assay for human Specificity Protein 1 (Sp1) (AID 2282961); conditions: HepG2 Sp1 cis-reporter transcription, actives raise or lower the signal
Summary of the method: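 Measures mRNA induction of an Sp1-linked reporter in HepG2 cells 24 h post-dosing. Multiplexed reporters read by RT-PCR and capillary electrophoresis; DMSO serves as negative control and baseline.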

[6] = ATG_SREBP_CIS: Attagene CIS-FACTORIAL HepG2 Assay for human Sterol Regulatory Element Binding (SREBP) (AID 2282962); conditions: HepG2 Attagene cis-factorial SREBP reporter, mRNA; actives raise or lower the signal
Summary of the method: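 Endogenous factor activity is measured in HepG2 through multiplexed reporter units under cis-element control. Following a 24 h incubation, reporter transcripts are reverse-transcribed, PCR-amplified and sized by capillary electrophoresis; activity is fitted in both directions relative to DMSO.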

[7] = molecular target: Signal transducer and activator of transcription 3 (Homo sapiens) (UniProt P40763); assay: ATG_STAT3_CIS: Attagene CIS-FACTORIAL HepG2 Assay for human Signal Transducer and Activator of Transcription 3 (STAT3) (AID 2282963); conditions: HepG2, Attagene cis-factorial STAT3 reporter transcription; actives raise or lower the signal
Summary of the method: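 HepG2, MRTU-transfected, 24 h dosing. RNA → RT → PCR → FAM label → HpaI → CE. Bidirectional fit vs DMSO.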

[8] = ATG_TCF_b_cat_CIS: Attagene CIS-FACTORIAL HepG2 Assay for human T-Cell-Factor with beta-catenin (TCF/b-cat) (AID 2282965); conditions: HepG2 TCF/beta-catenin cis-reporter transcription, actives raise or lower the signal
Summary of the method: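 Using capillary electrophoresis as the read-out, labelled reporter cDNA fragments from transiently transfected HepG2 were sized and quantified. Exposure lasted 24 hours; activity in either direction was referenced to DMSO.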

[9] = ATG_TAL_CIS: Attagene CIS-FACTORIAL HepG2 Assay for human TAL Basal Promoter (AID 2282966); conditions: HepG2 Attagene cis-factorial TAL promoter reporter; actives raise or lower the signal;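 also: background control endpoint measuring basal TAL promoter reporter mRNA not a specific factor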
Summary of the method: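 Transiently transfected HepG2 (cis-regulated reporter units), 24 h treatment, mRNA read by fluorescent CE after RT-PCR; bidirectional fit, DMSO baseline.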

[10] = ATG_TGFb_CIS: Attagene CIS-FACTORIAL HepG2 Assay for human Transforming Growth Factor (TGF) (AID 2282967); conditions: HepG2 Attagene CIS TGFb reporter, mRNA transcription; actives raise or lower the signal
Summary of the method: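 Multiplexed cis-reporter HepG2 system, 24 h treatment; mRNA induction read by fluorescence after RT-PCR and CE; DMSO negative control, bidirectional curve fitting.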

[11] = ATG_VDRE_CIS: Attagene CIS-FACTORIAL HepG2 Assay for human Vitamin D Receptor Element (VDRE) (AID 2282968); conditions: HepG2 VDRE cis-reporter transcription, actives raise or lower the signal
Summary of the method: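 Steps: transfect HepG2 with multiple reporter transcription units; dose chemicals 24 h; isolate RNA; RT-PCR; label with 6-FAM primer extension; HpaI digest; capillary electrophoresis. Curves fitted both directions against DMSO.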

[12] = molecular target: Nuclear receptor subfamily 1 group I member 3 (Homo sapiens) (UniProt Q14994); assay: ATG_CAR_TRANS: Attagene TRANS-FACTORIAL HepG2 Assay for human Constitutive Androstane Receptor (CAR) (AID 2282969; active = hit-call score of the fitted dose curve at least 0.9, where 1 is the maximum;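 also: activators raise reporter mRNA above DMSO so AC50 marks induction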); conditions: HepG2 Attagene TRANS-FACTORIAL CAR reporter
Summary of the method: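 Steps: transient transfection of HepG2 with multiple GAL4-UAS reporter units; 24 h compound incubation; RNA isolation, RT-PCR, 6-FAM primer extension, HpaI digest; capillary electrophoresis. Gain-of-signal relative to DMSO negative control.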

[13] = molecular target: Estrogen receptor (Homo sapiens) (UniProt P03372); assay: ATG_ERa_TRANS: Attagene TRANS-FACTORIAL HepG2 Assay for human Estrogen Receptor alpha (ERa) (AID 2282970; active = hit-call score of the fitted dose curve at least 0.9, where 1 is the maximum); conditions: HepG2 Attagene TRANS ERa GAL4 reporter, mRNA
Summary of the method: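 One of 30 multiplexed endpoints from a HepG2 TRANS system, this one reports ERa-Gal4-driven reporter mRNA. Transcripts were quantified 24 hours post-dosing by fluorescent RT-PCR and capillary electrophoresis, with activity scored as induction over DMSO.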

[14] = molecular target: X-box-binding protein 1 (Homo sapiens) (UniProt P17861); assay: ATG_Xbp1_CIS: Attagene CIS-FACTORIAL HepG2 Assay for human X-box Binding Protein 1 (XBP1) (AID 2282972); conditions: HepG2 XBP1 cis-element reporter, Attagene multiplex; actives raise or lower the signal
Summary of the method: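 Multiplexed cis-reporter readout in transfected HepG2 liver cells. Exposure lasted 24 hours. Activity in either direction was fitted against DMSO as negative control and baseline.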

[15] = ATG_TA_CIS: Attagene CIS-FACTORIAL HepG2 Assay for human TA Basal Promoter (AID 2282964); conditions: HepG2 Attagene CIS-factorial TA basal promoter reporter; actives raise or lower the signal
Summary of the method: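 Cis-factorial format in HepG2: reporters report endogenous factors, not chimeric Gal4 fusions. After 24 h treatment, reporter transcripts were measured by RT-PCR-capillary electrophoresis fluorescence, analysed bidirectionally versus DMSO.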

[16] = ATG_GAL4_TRANS: Attagene TRANS-FACTORIAL HepG2 Assay for GAL4 (Internal Marker) (AID 2282976; active = hit-call score of the fitted dose curve at least 0.9, where 1 is the maximum); conditions: HepG2 Attagene TRANS GAL4 internal marker reporter
Summary of the method: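 HepG2 cells transiently transfected with multiplexed GAL4-UAS reporter constructs were dosed for 24 h. Reporter mRNA was measured by RT-PCR, 6-FAM primer extension, HpaI digestion and capillary electrophoresis, and gain of signal was fitted relative to DMSO.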

[17] = molecular target: Steroid hormone receptor ERR1 (Homo sapiens) (UniProt P11474); assay: ATG_ERRa_TRANS: Attagene TRANS-FACTORIAL HepG2 Assay for human Estrogen-Related Receptor alpha (ERRa) (AID 2282971; active = hit-call score of the fitted dose curve at least 0.9, where 1 is the maximum); conditions: HepG2 Attagene TRANS reporter, ERRa transactivation
Summary of the method: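 HepG2 cells transiently transfected with multiplexed GAL4-UAS reporter units reading chimeric ERRa-Gal4 activity; 24 h compound exposure. Reporter mRNA measured by RT-PCR, 6-FAM labelling, HpaI digest and capillary electrophoresis; gain of signal fitted versus DMSO baseline.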

[18] = ATG_M_19_TRANS: Attagene TRANS-FACTORIAL HepG2 Assay for M19 Transcription Factor (Internal Marker) (AID 2282974; active = hit-call score of the fitted dose curve at least 0.9, where 1 is the maximum); conditions: HepG2 Attagene TRANS-FACTORIAL M19 internal marker reporter
Summary of the method: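 After transfection of HepG2 with GAL4-UAS-driven reporter constructs, cells are dosed for 24 h. Total RNA is reverse-transcribed, reporter sequences PCR-amplified and labelled, then HpaI-digested and sized by capillary electrophoresis.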

[19] = molecular target: Estrogen-related receptor gamma (Homo sapiens) (UniProt P62508); assay: ATG_ERRg_TRANS: Attagene TRANS-FACTORIAL HepG2 Assay for human Estrogen-Related Receptor gamma (ERRg) (AID 2282977; active = hit-call score of the fitted dose curve at least 0.9, where 1 is the maximum;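 also: hits increase reporter signal over DMSO so potencies reflect activators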); conditions: HepG2 Attagene TRANS reporter, ERRg transactivation
Summary of the method: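 Exogenous NR-Gal4 chimera activity measured as reporter transcript induction after 24 h in transiently transfected HepG2 cells. RNA reverse-transcribed, PCR-amplified, 6-FAM-labelled and resolved by capillary electrophoresis; increase over DMSO baseline.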

Measured: AC50

Sequence of Nuclear receptor subfamily 1 group I member 3 (Homo sapiens) (Q14994 whole entry, looked up, the tested form may be a part): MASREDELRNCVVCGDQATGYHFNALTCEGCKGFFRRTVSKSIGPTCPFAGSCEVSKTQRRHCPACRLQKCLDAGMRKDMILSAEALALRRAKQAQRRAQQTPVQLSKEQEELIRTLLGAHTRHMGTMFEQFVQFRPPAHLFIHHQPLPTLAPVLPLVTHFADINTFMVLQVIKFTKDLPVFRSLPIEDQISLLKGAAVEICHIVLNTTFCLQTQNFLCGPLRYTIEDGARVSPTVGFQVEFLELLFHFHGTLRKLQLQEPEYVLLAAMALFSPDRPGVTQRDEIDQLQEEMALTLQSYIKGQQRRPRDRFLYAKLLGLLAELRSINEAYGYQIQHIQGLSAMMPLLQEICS
Sequence of Signal transducer and activator of transcription 3 (Homo sapiens) (P40763 whole entry, looked up): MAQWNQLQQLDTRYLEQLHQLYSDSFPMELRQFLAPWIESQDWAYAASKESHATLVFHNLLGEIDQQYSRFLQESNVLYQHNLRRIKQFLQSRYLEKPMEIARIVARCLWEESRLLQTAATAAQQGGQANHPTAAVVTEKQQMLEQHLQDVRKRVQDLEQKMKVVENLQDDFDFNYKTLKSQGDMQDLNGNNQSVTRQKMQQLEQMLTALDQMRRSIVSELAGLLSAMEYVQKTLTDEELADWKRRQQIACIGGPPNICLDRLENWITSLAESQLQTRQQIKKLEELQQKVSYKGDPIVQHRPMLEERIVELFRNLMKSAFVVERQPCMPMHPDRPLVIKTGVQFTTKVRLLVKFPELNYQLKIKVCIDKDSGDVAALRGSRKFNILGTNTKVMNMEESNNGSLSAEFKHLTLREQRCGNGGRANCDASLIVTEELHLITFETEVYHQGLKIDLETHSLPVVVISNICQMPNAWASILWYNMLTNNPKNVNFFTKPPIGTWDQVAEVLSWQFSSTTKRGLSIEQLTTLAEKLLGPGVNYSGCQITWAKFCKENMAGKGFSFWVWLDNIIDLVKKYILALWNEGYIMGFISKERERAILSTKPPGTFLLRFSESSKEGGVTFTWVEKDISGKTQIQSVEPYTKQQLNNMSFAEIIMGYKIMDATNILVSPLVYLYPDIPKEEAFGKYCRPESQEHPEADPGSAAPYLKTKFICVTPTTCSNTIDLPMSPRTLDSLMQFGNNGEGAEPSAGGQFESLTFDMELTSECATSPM
Sequence of Transcription factor Sp1 (Homo sapiens) (P08047 whole entry, looked up): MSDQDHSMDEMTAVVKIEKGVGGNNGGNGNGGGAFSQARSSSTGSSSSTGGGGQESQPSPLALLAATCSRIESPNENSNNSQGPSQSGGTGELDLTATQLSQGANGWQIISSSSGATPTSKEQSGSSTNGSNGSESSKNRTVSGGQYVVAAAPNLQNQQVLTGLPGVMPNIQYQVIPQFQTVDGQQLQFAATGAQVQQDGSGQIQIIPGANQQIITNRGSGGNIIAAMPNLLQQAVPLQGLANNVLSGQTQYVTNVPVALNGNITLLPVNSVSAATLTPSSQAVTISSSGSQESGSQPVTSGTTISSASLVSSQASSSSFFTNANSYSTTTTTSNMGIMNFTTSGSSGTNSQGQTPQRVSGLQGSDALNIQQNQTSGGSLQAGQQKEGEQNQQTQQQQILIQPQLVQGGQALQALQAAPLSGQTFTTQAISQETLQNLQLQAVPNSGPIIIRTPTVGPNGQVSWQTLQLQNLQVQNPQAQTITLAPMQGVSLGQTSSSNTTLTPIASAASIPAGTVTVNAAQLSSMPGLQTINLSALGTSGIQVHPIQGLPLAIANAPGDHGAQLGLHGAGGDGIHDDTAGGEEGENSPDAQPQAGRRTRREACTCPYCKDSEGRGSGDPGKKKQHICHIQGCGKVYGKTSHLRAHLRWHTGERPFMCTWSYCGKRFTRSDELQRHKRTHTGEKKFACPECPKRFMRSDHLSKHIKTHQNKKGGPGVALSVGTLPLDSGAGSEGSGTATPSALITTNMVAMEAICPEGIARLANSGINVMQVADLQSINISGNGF
Sequence of Estrogen receptor (Homo sapiens) (P03372 whole entry, looked up, the tested form may be a part): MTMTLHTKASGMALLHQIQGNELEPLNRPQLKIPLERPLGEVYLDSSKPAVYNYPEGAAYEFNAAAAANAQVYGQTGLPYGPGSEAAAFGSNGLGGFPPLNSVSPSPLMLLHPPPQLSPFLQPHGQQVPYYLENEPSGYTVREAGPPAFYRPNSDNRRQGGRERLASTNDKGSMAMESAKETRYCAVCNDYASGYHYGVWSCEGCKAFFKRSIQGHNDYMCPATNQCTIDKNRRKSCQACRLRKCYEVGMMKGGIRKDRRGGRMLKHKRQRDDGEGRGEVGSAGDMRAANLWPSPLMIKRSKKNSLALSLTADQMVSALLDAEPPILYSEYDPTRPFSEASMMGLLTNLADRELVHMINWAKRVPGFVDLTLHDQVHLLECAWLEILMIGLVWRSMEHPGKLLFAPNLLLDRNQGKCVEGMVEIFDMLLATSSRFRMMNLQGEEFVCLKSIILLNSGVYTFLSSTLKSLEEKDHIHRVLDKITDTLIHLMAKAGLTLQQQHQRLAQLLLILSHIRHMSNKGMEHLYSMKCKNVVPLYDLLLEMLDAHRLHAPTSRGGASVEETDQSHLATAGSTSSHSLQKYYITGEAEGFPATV
Sequence of X-box-binding protein 1 (Homo sapiens) (P17861 whole entry, looked up): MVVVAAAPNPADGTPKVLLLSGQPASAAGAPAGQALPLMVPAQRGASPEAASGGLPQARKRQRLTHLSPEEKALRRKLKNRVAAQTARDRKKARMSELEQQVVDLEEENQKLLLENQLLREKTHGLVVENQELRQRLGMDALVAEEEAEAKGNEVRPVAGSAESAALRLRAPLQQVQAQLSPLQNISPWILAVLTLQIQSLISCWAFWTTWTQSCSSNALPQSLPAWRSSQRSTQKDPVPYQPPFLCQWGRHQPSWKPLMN
Sequence of Steroid hormone receptor ERR1 (Homo sapiens) (P11474 whole entry, looked up, the tested form may be a part): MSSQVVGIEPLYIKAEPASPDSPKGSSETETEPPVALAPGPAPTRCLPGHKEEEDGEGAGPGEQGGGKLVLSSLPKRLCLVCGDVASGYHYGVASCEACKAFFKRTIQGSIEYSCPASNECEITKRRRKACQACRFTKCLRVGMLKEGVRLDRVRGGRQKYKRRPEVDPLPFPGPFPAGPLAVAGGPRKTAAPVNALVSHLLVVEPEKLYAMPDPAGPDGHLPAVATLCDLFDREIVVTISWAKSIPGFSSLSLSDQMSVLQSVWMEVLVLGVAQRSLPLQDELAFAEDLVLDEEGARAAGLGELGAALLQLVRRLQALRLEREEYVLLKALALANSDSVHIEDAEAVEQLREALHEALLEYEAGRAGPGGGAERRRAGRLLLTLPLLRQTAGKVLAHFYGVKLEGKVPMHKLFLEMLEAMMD
Sequence of Estrogen-related receptor gamma (Homo sapiens) (P62508 whole entry, looked up, the tested form may be a part): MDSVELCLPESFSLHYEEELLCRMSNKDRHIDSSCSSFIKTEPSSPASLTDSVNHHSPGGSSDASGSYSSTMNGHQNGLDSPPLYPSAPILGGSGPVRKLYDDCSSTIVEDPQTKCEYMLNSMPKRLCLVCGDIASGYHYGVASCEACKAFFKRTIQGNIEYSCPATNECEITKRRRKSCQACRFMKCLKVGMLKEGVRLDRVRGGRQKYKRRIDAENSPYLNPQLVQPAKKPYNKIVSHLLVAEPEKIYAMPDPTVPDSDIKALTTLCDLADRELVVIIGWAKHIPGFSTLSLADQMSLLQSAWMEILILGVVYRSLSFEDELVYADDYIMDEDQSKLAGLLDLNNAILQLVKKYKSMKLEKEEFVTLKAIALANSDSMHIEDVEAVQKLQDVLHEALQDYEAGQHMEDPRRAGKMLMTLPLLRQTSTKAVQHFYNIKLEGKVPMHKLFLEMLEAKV

COC(=O)Cc1cccc2ccccc12
inactive: [2] | [3] | [4] | [5] | [6] | [7] | [8] | [9] | [10] | [11] | [12] | [13] | [14]
active: [1] 42.8 µM

NCCCN1CCOCC1
inactive: [1] | [2] | [4] | [5] | [6] | [7] | [15] | [8] | [9] | [10] | [11] | [14]

CCC(=O)/C=C/C1C(C)=CCCC1(C)C (centres undefined)
active: [2] 35 µM
inactive: [3] | [5] | [6] | [7] | [15] | [8] | [9] | [10] | [11] | [14] | [16]

O=c1[nH]c(=O)n([C@H]2CCCO2)cc1F
inactive: [1] | [2] | [4] | [5] | [6] | [7] | [15] | [8] | [10] | [14]

O=C1O[C@@H]2[C@@H](O)[C@H](O)O[C@@H]2[C@H]1O
inactive: [1] | [4] | [5] | [6] | [7] | [15] | [8] | [9] | [10] | [11] | [12] | [13] | [17] | [14]

NCCOCCO
inactive: [1] | [3] | [4] | [5] | [6] | [7] | [15] | [8] | [9] | [10] | [11] | [13] | [14] | [18] | [19]

CC(CN1c2ccccc2Sc2ccccc21)N(C)C (centres undefined)
active: [1] 5.52 µM | [8] 33.4 µM | [9] 50.2 µM | [14] 24.2 µM
inactive: [3] | [4] | [5] | [6] | [7] | [15] | [10] | [18]

CC1CC(OC(=O)c2ccccc2O)CC(C)(C)C1 (centres undefined)
active: [1] 25.8 µM
inactive: [2] | [3] | [5] | [6] | [7] | [15] | [8] | [10] | [12] | [14]

CC(=O)[O][Al][O]C(C)=O
active: [1] 6.49 µM
inactive: [2] | [3] | [4] | [5] | [6] | [7] | [15] | [8] | [9] | [10] | [11] | [14] | [16]

CCCCCCCCCOC(C)=O
inactive: [2] | [4] | [5] | [6] | [7] | [15] | [8] | [9] | [10] | [11] | [12] | [13] | [14] | [18] | [16]
active: [1] 49 µM

O=S(=O)(O)c1cccc2c(S(=O)(=O)O)cccc12
inactive: [5] | [6] | [7] | [15] | [8] | [10] | [11] | [12] | [14] | [16]

C[C@H]1C[C@@H]2[C@H]([C@@H](O)C[C@@]3(C)[C@H]2CC[C@]3(O)C(=O)CO)[C@@]2(C)C=CC(=O)C=C12
inactive: [2] | [3] | [5] | [6] | [7] | [15] | [8] | [9] | [10] | [14]
active: [1] 62.9 µM

Cc1ccc(C(=O)O)o1
inactive: [1] | [2] | [4] | [6] | [7] | [15] | [8] | [9] | [10] | [11] | [14]

CNC(=O)Oc1ccc2c(c1)[C@]1(C)CCN(C)[C@@H]1N2C
active: [1] 38 µM
inactive: [2] | [4] | [5] | [6] | [7] | [15] | [8] | [10] | [11] | [12] | [14]
